Compound activity from PubChem BioAssay.
FLuc modulator: qHTS profiling assay for firefly luciferase inhibitor/activator using purifed enzyme and Km concentrations of substrates (counterscreen for miR-21 project). Potency, µM (top dose mostly 57.5 µM), for the others: at the top dose activity change, negative = inhibition, usual class: inhibitors. purified FLuc, Km substrates, luminescence inhibition. Luciferin 4-monooxygenase (Photinus pyralis), P08659. 360,000 tested, 6.9% active;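 also: plate controls were vehicle for no effect and reference inhibitor for full effect; nearly all actives have a fitted effect of over 55% in size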
Target sequence (P08659 whole entry, looked up): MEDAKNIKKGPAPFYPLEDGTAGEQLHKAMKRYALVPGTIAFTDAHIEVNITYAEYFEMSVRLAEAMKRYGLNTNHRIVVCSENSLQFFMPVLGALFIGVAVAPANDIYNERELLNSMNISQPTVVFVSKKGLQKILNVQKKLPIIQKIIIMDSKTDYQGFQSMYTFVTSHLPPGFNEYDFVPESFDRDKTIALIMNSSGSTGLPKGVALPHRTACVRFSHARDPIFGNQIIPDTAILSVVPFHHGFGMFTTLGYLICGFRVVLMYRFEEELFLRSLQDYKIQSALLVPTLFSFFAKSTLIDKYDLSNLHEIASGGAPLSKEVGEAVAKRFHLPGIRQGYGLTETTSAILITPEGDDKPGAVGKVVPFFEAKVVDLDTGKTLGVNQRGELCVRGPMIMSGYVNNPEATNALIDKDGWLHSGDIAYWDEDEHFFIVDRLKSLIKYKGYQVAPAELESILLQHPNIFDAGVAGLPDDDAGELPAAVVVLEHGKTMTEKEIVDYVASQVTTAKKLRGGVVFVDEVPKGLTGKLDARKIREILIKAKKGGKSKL
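Purified P. pyralis luciferase, 10 nM final, with Km-level 10 uM D-luciferin and 10 uM ATP in 50 mM Tris acetate pH 7.5, 10 mM Mg acetate, 0.01% Tween-20, 0.05% BSA; 6-point qHTS titration about 60 µM downward; luminescence read.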
Rab9 promoter act: qHTS Assay for Rab9 Promoter Activators; Huh7 Rab9 promoter-luciferase reporter, luminescence, 24 h; Potency, µM (doses to about 9.22 µM), without a hit: at the top dose activation, negative = inhibition, actives largely listed as activators; 320,000 tested, 2.8% active; AID 485297, 2010; also: % of control where 0% means no effect; nearly all actives have a fitted effect of over 60% in size
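Cells were plated at 1500 per well in reduced-serum medium with 10% FBS and left 2 h. Compound in DMSO was then added for 24 h at 37 °C. Reporter signal was read by luminescence after 10 min with luciferase detection reagent.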
SMN2 splice up: qHTS Assay for Enhancers of SMN2 Splice Variant Expression; HEK293 SMN2-luciferase splicing reporter, luminescence, 30-36 h; Potency, µM (highest dose often 46.1 µM), for the others: top-dose activity change, positive = activation, hits mostly activators; 210,000 tested, 2.8% active; AID 1458, 2008; also: % of control where 0% means no effect; nearly all actives have a fitted effect of over 55% in size
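HEK293 cells carry an SMN2 […]–luciferase reporter in which exon 7 inclusion puts luciferase in frame. Cells were plated 10-12 h before compound addition, then incubated 30-36 h at 37C. ONE-Glo luminescence was read; sodium butyrate at 4.5 mM final served as control.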
NPC1 promoter act: qHTS Assay for NPC1 Promoter Activators. AID 485313, 2010. Huh7 NPC1 promoter luciferase reporter, 24 h. 320,000 tested, 2.4% active. Potency, µM (highest dose often 9.22 µM), without a hit: at the top dose activation, hits mostly activators; also: % of control where 0% means no effect; nearly all actives have a fitted effect of over 60% in size
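Luciferase expression driven by the NPC1 promoter was measured in stably transfected Huh7 cells after a 24 h compound incubation, using a luciferase reagent and a luminescence read.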
ELG1 DNA repair: qHTS screen for small molecules that inhibit ELG1-dependent DNA repair in human embryonic kidney (HEK293T) cells expressing luciferase-tagged ELG1; HEK293T ELG1-luciferase reporter, luminescence, 16 h; DNA damage induced by 5-fluorouridine; Potency, µM (titrated, usually from 46.1 µM), for the others: at the highest dose activity change, negative = inhibition, usual class: inhibitors; 330,000 tested, 2.3% active; AID 504467, 2011; also: % is scaled to controls: 0 for no effect and ±100 for the full control effect; nearly all actives have a fitted effect of over 55% in size
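DMSO vehicle served as the neutral condition. Each well held 2,000 cells given 5-fluorouridine plus compound; after 16 hr at 37 °C/5% CO2, ONE-Glo was added and luciferase measured 30 min later.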
ELG1 genotoxic: qHTS screen for small molecules that induce genotoxicity in human embryonic kidney (HEK293T) cells expressing luciferase-tagged ELG1; HEK293T ELG1-luciferase reporter, luminescence, 16 h; Potency, µM (titrated, usually from 46 µM), without a hit: top-dose activity change, positive = activation, actives largely listed as activators; 330,000 tested, 1.3% active; AID 504466, 2011; also: % of control where 0% means no effect; nearly all actives have a fitted effect of over 60% in size
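Cells (2,000/well) expressing the ELG1-luciferase fusion are dosed by pin tool and kept 16 hr at 37 °C, 5% CO2. Signal comes from ONE-Glo luciferase reagent after 30 min at room temperature.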
* hit, by the source's call; ? = inconclusive; nt = not tested or not shown; [ ] = another dose, or the depositor's remark. The list is not random: actives were taken first. Their share in the collection is about 9.2%. Calls follow the shape of the dose curve; as a rule, active = well fitted curve in the direction sought with a large enough effect; inconclusive = small, poorly fitted or top-dose-only effect, or another doubt; inactive = no such curve, though single readings can be large; an effect the other way counts as inactive or inconclusive. Potency is read from the fitted curve at half-maximal effect.

SMILES	FLuc modulator	Rab9 promoter act	SMN2 splice up	NPC1 promoter act	ELG1 DNA repair	ELG1 genotoxic
COc1ccc(OC)c(NC(=O)CCN2CCN(CCO)CC2)c1	-2%	-1%	nt	1%	-5%	0%
N/C(=N\OC(=O)c1cc(Br)ccc1Cl)c1ccccn1	3.8µM*	?	11µM*	?	?	?
NC(=O)C1CCN(c2nc(-c3ccc(C(F)(F)F)cc3)cs2)CC1	17µM*	nt	nt	nt	nt	nt
N#C/C(=C\c1ccc([N+](=O)[O-])cc1)c1ccccn1	?	?	nt	1.6µM*	?	?
CSc1nccc(-c2sc(SC)c(C#N)c2-c2ccccc2)n1	3%	3%	nt	-3%	4%	2%
COCCCn1cnc2oc3nc4ccccc4nc3c2c1=O	7.6µM*	0.63µM*	10µM*	1.6µM*	?	2.1µM*
CSc1ncc(-c2ccccc2)cn1	?	22%	-9%	2%	14%	4%
Nc1ccc2nc(-c3ccccn3)[nH]c2c1	13µM*	?	16µM*	?	?	11%
C(=N\Nc1nc(-c2ccccn2)nc2ccccc12)/c1ccccc1	11µM*	-30%	nt	-9%	?	-11%
CC(NC(=O)Nc1ccc(Br)cc1)C(C)(C)C (configuration not stated)	?	29%	?	-3%	?	10%
Cc1cccc(-c2cc3c(nn2)-c2ccccc2C3=O)c1	0.76µM*	3.5µM*	10µM*	2.2µM*	?	?
CCCOc1ccc(CNC(=O)c2ccc3nc(N4CCOCC4)sc3c2)cc1	9%	0%	nt	-6%	?	?
CCOC(=O)c1sc(NC(=O)Nc2ccccc2)cc1C	0.48µM*	0.71µM*	3.2µM*	1.3µM*	?	?
Cc1cccc(NC(=O)c2ccccc2Br)n1	?	-6%	8%	8%	?	16%
CC(NC(=O)c1ccc(Nc2nc3ccccc3n3nnnc23)cc1)c1ccccc1 (configuration not stated)	-2%	nt	18%	nt	nt	nt
CC(C)(C)c1ccc(OCc2ccc(C(=O)N3CCOCC3)o2)cc1	15µM*	?	nt	?	?	13%
COc1cc(NC(=O)COC(=O)c2ccc(C)c(S(=O)(=O)N3CCCCC3)c2)c(C)cc1[N+](=O)[O-]	3%	2%	-16%	-2%	8.2µM*	-6%
O=C(O)c1ccnc(SCC(=O)c2ccccc2)c1	?	-1%	9%	-1%	7%	-1%
Cc1nc2sc3c(c2c(=O)o1)CCCC3	0%	-1%	-8%	-1%	2%	3%
C=CCC[C@@H](Cc1ccc(F)cc1)C(=O)OC[C@H](C)NC(=O)[C@H](CC=C)CC(=O)N(CCO)Cc1ccccc1	nt	nt	nt	nt	26µM*	-8%
COc1ccc(C2c3c(n(C)c4ccccc34)C(=O)N2CC(=O)Nc2ccc(C)cc2Cl)cc1 (configuration not stated)	-9%	nt	nt	nt	nt	nt
Cc1ccc(Cl)cc1N1CCN(C(=O)COc2cc(=O)n(C)c3ccccc23)CC1	7%	nt	-39%	nt	nt	nt
CCOC(=O)N1CCC(NC(=O)CC2C(=O)NCCN2Cc2cccc(F)c2F)CC1 (configuration not stated)	0%	17%	nt	1%	1%	1%
CC(C)c1cc(-c2nc(-c3ccc(Cl)cc3)no2)n[nH]1	9.5µM*	nt	nt	nt	nt	nt
O=S(=O)(CC12C3C4C5C1C2C(Br)(C43)C51OCCO1)c1ccccc1 (configuration not stated)	6%	-6%	nt	-5%	-1%	0%
